# Laboratory results reported in PubChem BioAssay (EPA / NIEHS).
# Records with an inconclusive call do not appear. Activity calls are given as the source filed them. How the source made its calls: active means hit-call score of the fitted dose curve at least 0.9, where 1 is the maximum; inconclusive means response in the unintended direction; inactive means score below 0.9.
# Target: human Dopamine Receptor D2 (DRD2), DRD2 (gene 1813) (UniProt P14416)
# Assay: NVS_GPCR_hDRD2s: NovaScreen (NVS) G Protein-Coupled Receptor Assay for human Dopamine Receptor D2 (DRD2) (AID 2283266)
# Experimental: NVS_GPCR_hDRD2s is a biochemical, single-readout assay that uses extracted gene-proteins from CHO in a cell-free assay. Measurements were taken 1.5 hours after chemical dosing in a 96-well plate.NVS_GPCR_hDRD2s is one of one assay component(s) measured or calculated from the NVS_GPCR_hDRD2s assay. It is designed to make measurements of radioligand binding, a form of binding reporter, as detected with scintillation counting signals by Filter-based radiodetection technology.Data from the assay component NVS_GPCR_hDRD2s was analyzed into 1 assay endpoint. This assay endpoint, NVS_GPCR_hDRD2s, was analyzed in the positive analysis fitting direction relative to DMSO as the negative control and baseline of activity. Using a type of binding reporter, loss-of-signal activity can be used to understand changes in the binding as they relate to the gene DRD2. Furthermore, this assay endpoint can be referred to as a primary readout, because the performed assay has only produced 1 assay endpoint. To generalize the intended target to other relatable targets, this assay endpoint is annotated to the gpcr intended target family, where the subfamily is rhodopsin-like receptor.
# Binding assays used specific radioligands (tritiated, iodinated) with non-radioactive competitive displacement ligands in agonist or antagonist protocols (as indicated) and various reference compounds and inhibitors to titrate specific binding to receptors and transporters. Most enzyme assays (CYPs, kinases, phosphatases, proteases, HDACs) used recombinant protein and specific substrates (fluorescence mostly, some colorimetric and radioactive) and inhibitors, followed by a biochemical separation of substrate and product. All assays for the biochemical HTS were initially run in duplicate at a single concentration (10 uM for CYP450 assays and 25 uM for all others). […] Each assay was run with positive and negative controls, and concurrent controls on every plate. The follow-up (secondary) screen tested active chemical-pairs in concentration series, as well as a few additional assays not tested in the primary screen, some selected negative inactives, and several cases re-run in the concentration series for confirmatory purposes.
# Sequence of human Dopamine Receptor D2 (DRD2), DRD2 (gene 1813) (P14416 whole entry, looked up): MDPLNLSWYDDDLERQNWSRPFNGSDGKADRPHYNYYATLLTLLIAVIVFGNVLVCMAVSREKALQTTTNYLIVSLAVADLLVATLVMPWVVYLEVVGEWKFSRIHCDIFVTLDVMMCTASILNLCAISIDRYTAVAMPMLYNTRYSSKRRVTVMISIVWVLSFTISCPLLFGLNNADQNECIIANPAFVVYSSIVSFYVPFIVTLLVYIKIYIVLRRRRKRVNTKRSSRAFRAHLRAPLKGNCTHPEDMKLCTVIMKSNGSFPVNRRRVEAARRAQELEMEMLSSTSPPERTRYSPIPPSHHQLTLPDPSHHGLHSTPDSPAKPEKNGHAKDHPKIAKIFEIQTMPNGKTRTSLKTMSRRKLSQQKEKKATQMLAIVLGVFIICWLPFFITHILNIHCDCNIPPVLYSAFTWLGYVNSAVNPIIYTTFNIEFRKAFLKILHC
Structure (SMILES),outcome,AC50
CCn1nc(Cc2ccccc2)cc1C1CCN(C[C@H]2C[C@H](N(C)[C@@H](C(=O)O)C(C)C)C[C@@H]2c2cccc(F)c2)CC1,inactive,
COc1cccc(-c2ccc(/C=C\CN3CCCCCC3)cc2Cl)c1,,8.5 µM (active)
CCc1cc(SCc2sc(-c3ccc(C(F)(F)F)cc3)nc2CN2CCN(c3ccc(OC)cc3)CC2)ccc1OCC(=O)O,,4.08 µM (active)
Cc1[nH]cnc1C[C@H]1CCc2c(C)c3ccccc3n2C1=O,,0.979 µM (active)
CCOC(=O)c1ccc(C2CCC(NC[C@H](O)COc3ccc(O)c(NS(C)(=O)=O)c3)CC2)cc1 (stereo not given in full),,0.0174 µM (active)
CCOC(=O)COc1ccc2c(c1)CC(NCC(O)c1cccc(Cl)c1)CC2 (stereo not given),,2.33 µM (active)
O=c1[nH]c2ccc(S(=O)CCN3CCC(Cc4ccc(F)cc4)CC3)cc2o1 (stereo not given),,13.5 µM (active)
CCCN(C1CCN(C(=O)C2CCNCC2)CC1)[C@@H]1CCc2ccc(OC)cc2C1,,18.8 µM (active)
CCC(C)(C)C(=O)O[C@H]1C[C@@H](C)C=C2C=C[C@H](C)[C@H](CC[C@@H]3C[C@@H](O)CC(=O)O3)[C@H]21,inactive,
CNS(=O)(=O)c1cc(C(=O)N2CCC(CCN3C4CCC3CC(n3c(C)nc5ccccc53)C4)(c3cccc(F)c3)CC2)c(Cl)cc1F (stereo not given),,8.72 µM (active)
